# Assay outcomes as filed in PubChem.
# The list is not random: actives were taken first. Their share in the collection is about 3.5%.
# TEAD-YAP inh – TEAD-YAP interaction inhibition | HEK-TIYL cells, TEAD-Gal4/YAP UAS-luciferase luminescence | inhibition, % at 9.12 µM | 1.4% of 640,000 active | AID 1259422; in the data active = inhibition above about 32%;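 also: 0% = median of test compound wells and 100% = reference inhibitor wells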
# GPR151 activ – activates the human receptor GPR151; Q8TDV0; PathHunter beta-arrestin GPR151 cells, luminescence; activation, % at 11.2 µM; 1% of 650,000 active; AID 1508602; in the data active = activation above about 4.9%;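 also: 0% = median of compound wells and 100% = cells with positive control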
# FBW7 act – human FBW7 E3 ligase activation, primary screen; 0.13% of 650,000 active; AID 1259310; normalized activity (activation), % at 26.1 µM; Q969H0; AlphaScreen FBW7–phospho-cyclin E peptide binding, activator screen; in the data active = normalized activity above about 1.9%;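 also: purified mutant Fbw7 with reduced substrate affinity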
# MITF primary – blocks human microphthalmia-associated transcription factor; O75030; AlphaScreen MITF homodimerization, bead proximity signal; inhibition, % at 2.6 µM; 0.91% of 650,000 active; AID 1259374; in the data active = inhibition above about 50%;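 also: 0% = vehicle wells with protein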
# GPR151 confirm – human GPR151 activation, confirmation screen; shares compounds with GPR151 activ; GPR151 PathHunter beta-arrestin cells, luminescence, 90 min; % of EA-reagent control over plate median; activation, % at 11.2 µM; 6,700 tested, under 10 active; AID 1508609;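 active = mean percent activation across replicates above the confirmation screen cutoff of 4.91%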
# GPR119 ag – activates human GPR119 in a GPR151 counter-screen | shares compounds with GPR151 activ | GPR119 PathHunter beta-arrestin cells, luminescence, 90 min; 0 = compound-well median, 100 = enzyme-acceptor control | activation, % at 11.2 µM | 0.3% of 6,700 active | AID 1508611;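 active = mean percent activation in the counterscreen above 29.09%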;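 also: counterscreen on off-target GPR119 to flag nonselective hits from the GPR151 activator screen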
# Target sequence (Q8TDV5 whole entry, looked up): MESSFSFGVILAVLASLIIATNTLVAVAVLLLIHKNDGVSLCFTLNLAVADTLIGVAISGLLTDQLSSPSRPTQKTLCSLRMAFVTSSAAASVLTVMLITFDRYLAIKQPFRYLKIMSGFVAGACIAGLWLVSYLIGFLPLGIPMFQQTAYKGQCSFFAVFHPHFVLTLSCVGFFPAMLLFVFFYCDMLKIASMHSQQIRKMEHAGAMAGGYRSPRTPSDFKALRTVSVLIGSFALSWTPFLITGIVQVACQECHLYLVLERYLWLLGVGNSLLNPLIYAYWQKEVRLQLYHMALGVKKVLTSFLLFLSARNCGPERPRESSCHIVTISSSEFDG
# * marks the source's active call; other numbers are inactive results; x = no result shown.
SMILES,TEAD-YAP inh,GPR151 activ,FBW7 act,MITF primary,GPR151 confirm,GPR119 ag
CN(CCc1ccccn1)Cc1ccc2c(c1)CN(Cc1cccc3nccnc13)CCO2,12,0,0,1,x,x
CCCCN1C(=O)NC(=O)/C(=C\c2c(OC)cc(OC)cc2OC)C1=O,2,1,0,-5,x,x
Cc1ccc(-c2noc(CN(C(=O)CCN3C(=O)c4ccccc4C3=O)C(C)C)n2)cc1,5,5.1*,0,13,-1,-9
Nc1ccc2oc(-c3ccc(F)cc3)nc2c1,-2,-8,0,2,x,x
FC(F)(F)c1cccc(CNc2ccnc(NCCN3CCOCC3)n2)c1,24,2,0,6,x,x
COc1cc2c(cc1OC)C(COc1ccc([N+](=O)[O-])cc1)N(C(=O)/C=C/c1ccccc1)CC2 (stereo unspecified),-13,-2,0,-3,x,x
COc1cccc(Cn2c(=O)n(CCCCC(=O)NC3CCCCC3)c(=O)c3ccccc32)c1,1,-1,0,-15,x,x
O=C(NCC1CCCO1)C1CCN(C(=O)N2CCOc3ccccc32)CC1 (stereo unspecified),3,9.7*,0,8,0,-10
CCOC(=O)C(C)Oc1ccc2c(=O)c(Oc3ccc(OC)cc3)coc2c1 (stereo unspecified),7,0,0,3,x,x
COc1ccc(Cl)cc1NC(=O)CN1CCC(n2nnc3ccccc32)CC1,-23,5.3*,0,14,0,-2
O=C(c1nnn(-c2ccccc2)c1CSc1ncccn1)N1CCN(c2cccc(Cl)c2)CC1,2,-1,0,-7,x,x
CCOc1ccc(CCNS(=O)(=O)c2ccc3c(c2)OCCN3C(C)=O)cc1OCC,4,5.2*,1,10,0,-7
Cc1n[nH]c(C)c1CCC(=O)N/N=C/C=C/c1ccccc1,6,6.5*,0,11,0,-10
CS(=O)(=O)N(CC(=O)NCc1ccccc1)c1cccc(Cl)c1,6,6.1*,1,16,-1,-4
COc1cc(/C=C2/C(=N)N3N=C(Cc4ccccc4)SC3=NC2=O)ccc1OCCOc1cccc(C)c1,1,0,0,-2,x,x
O=C(CSc1nc(Nc2ccc3c(c2)OCO3)c2ccccc2n1)c1ccccc1,-4,5.3*,0,-5,3,28
COc1ccc(NC(=O)O/N=C(\c2ccccc2)c2ccccn2)cc1,-20,0,-1,9,x,x
CCOc1ccc(NC(=O)c2c(Cl)ccc(Cl)c2OC)cc1,9,-1,0,1,x,x
CCN(CC)S(=O)(=O)c1cccc(C(=O)NN)c1,-11,5.5*,0,-3,0,-9
COc1ccc(O)c(CN(C)CCN(C)C)c1,10,7.2*,1,8,0,-9
CCCCNC(=O)Cc1cn(C)c2ccccc12,-26,5.1*,0,3,1,7
CSc1cccc(NC(=O)C2C3C=CC4(O3)C2C(=O)N(C(C)C)C4C(=O)NC2CCCC(C)C2C)c1 (stereo unspecified),4,5.8*,0,8,1,-1
O=C(CN1CCN(C(c2ccccc2)c2ccccc2)CC1)NCc1cccs1,-5,0,0,35,x,x
C=CCSc1ncnc2sc(C)c(C)c12,0,5.3*,0,6,0,5
Cc1ncc2c(N3CCCCCC3)nc3ccccc3n12,-10,3,1,8,x,x
SMILES,TEAD-YAP inh,GPR151 activ,FBW7 act,MITF primary,GPR151 confirm,GPR119 ag
NC(=O)c1c(NC(=O)Cn2nnc(-c3ccccc3Cl)n2)sc2c1CCCC2,14,6.4*,0,6,0,-4
COC(=O)c1cccc(Nc2nc(C)cc(C)n2)c1,-26,12*,0,-5,0,-9
CC[n+]1c(/C=C2\Sc3ccccc3N2C)ccc2cccc(C)c21,87*,5.4*,0,37,0,7
NC(=O)C1CCN(C(=O)c2ccc3nc(N4CCCCC4)sc3c2)CC1,-48,12*,0,4,2,8
COc1cccc2cc(C(=O)Nc3ccccc3)c(=Nc3ccc(F)cc3)oc12,-40,0,0,0,x,x
COc1cc(-c2nc(C(N)=O)c3[nH]c(=O)n(-c4ccc(C)cc4)c3n2)cc(OC)c1OC,6,1,0,-11,x,x
Cc1cnc(Cl)nc1NCc1ccccc1,-10,5.6*,0,5,0,3
CCC(CO)Nc1ccc2ncc(-c3cccc(N(C)C)c3)n2n1 (stereo unspecified),5,6.4*,0,-18,0,-4
Cc1ccc(OCC(=O)OCc2c(C)noc2C)cc1C,7,8.0*,0,-3,0,4
Cc1ccc(S(=O)(=O)N(CC(N)=O)c2cccc([N+](=O)[O-])c2)cc1,-7,8.4*,0,-1,1,-1
CC1=C(C(=O)OCCOc2ccccc2)C(c2ccc(Cl)c(Cl)c2)C2=C(CCCC2=O)N1 (stereo unspecified),0,-1,0,-1,x,x
Cc1sc2ncn(CC(=O)NCc3ccccn3)c(=O)c2c1C,-6,5.1*,0,-14,0,-11
CSc1nc(C2CC2)nc2sc(C)c(C)c12,-8,4,1,19,x,x
O=C(NCC1CCC(c2nc3ccccc3[nH]2)CC1)c1cccnc1 (stereo unspecified),4,0,0,-4,x,x
CN1C(=O)CC(c2cn(Cc3ccccc3)c3ccccc23)C1=O (stereo unspecified),-7,2,0,-2,x,x
O=C(NC(c1ccc(Cl)cc1)c1ccc2cccnc2c1O)C1CCCCC1 (stereo unspecified),14,-1,1,12,x,x
O=C(NNc1ccccn1)Nc1ccc(Cl)cc1,-8,6.5*,0,-3,0,0
CCOC(=O)c1c(NC(=O)CSc2n[nH]c(-c3ccccc3)n2)sc(C(C)=O)c1C,4,2,0,6,x,x
CC(C)C(=O)NC1CCCCCC1,-5,1,1,16,x,x
N#C/C(=C\c1ccc([N+](=O)[O-])o1)C(=O)NCc1ccc(Cl)cc1,16,-1,0,20,x,x
O=C(C1=C(O)C(=O)N(c2nccs2)C1c1cccs1)c1cccs1 (stereo unspecified),-4,-1,0,33,x,x
Fc1ccc(N2CCN(Cc3cccnc3)CC2)cc1,11,1,0,37,x,x
c1csc(-c2nnc(N3CCOCC3)c3ccccc23)c1,6,5.9*,0,5,0,2
CS(=O)(=O)Nc1ccccc1Oc1ccccc1,-1,7.9*,0,2,0,-4
